Reference: PubChem BioAssay (EPA / NIEHS)
Activity calls are given as the source filed them. Rule for the calls: active = hit-call score of the fitted dose curve at least 0.9, where 1 is the maximum; inactive = score below 0.9.

The compounds below were run on CD69, CD69 (gene 969) (assay: BSK_SAg_CD69: BioMAP Diversity Plus: SAg Assay for CD69 Biomarker Activity (AID 2283089;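 for AC50: cell surface CD69 protein quantified by ELISA with fluorescence detection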)). Settings: primary human HUVEC with PBMC; actives raise or lower the signal.
Procedure, shortened: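 HUVEC co-cultured with PBMC were dosed with chemical, and CD69 was measured by ELISA with fluorescence read-out 24 h later. Bidirectional curve fitting used DMSO as negative control and activity baseline.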

Structure (SMILES) | outcome | AC50
N#CC(Br)Br | inactive | 
OCCOCCO | inactive | 
O=C(N[C@H](c1ccccc1)[C@@H]1CN2CCC1CC2)c1c(Cl)ccc(C(F)(F)F)c1Cl |  | 29.7 µM (active)
COP(=S)(OC)SCN1C(=O)c2ccccc2C1=O | inactive | 
C=CCc1ccc2c(c1)OCO2 | inactive | 
O=C(Nc1ccccc1)c1ccccc1I | inactive | 
c1ccc(N=Nc2ccccc2)cc1 | inactive | 
C1=Cc2cccc3cccc1c23 | inactive | 
CS(=O)(=O)NC(=O)c1cc(Oc2ccc(C(F)(F)F)cc2Cl)ccc1[N+](=O)[O-] | inactive | 
Oc1ccccc1Cl | inactive | 
CO[C@@H]1[C@H](OC(=O)NC(=O)CCl)CC[C@]2(CO2)[C@H]1[C@@]1(C)O[C@@H]1CC=C(C)C | inactive | 
CC(C)(C)OOC(=O)c1ccccc1 | inactive | 
[As]#[In] | inactive | 
Nc1ccc(N=Nc2ccccc2)cc1 | inactive | 
c1ccc2c(c1)-c1cccc3cccc-2c13 | inactive | 
CC(C)(OOC(C)(C)c1ccccc1)c1ccccc1 |  | 31.6 µM (active)
ClC1=C(Cl)[C@]2(Cl)[C@H]3[C@H]([C@@H]4C=C[C@H]3C4)[C@@]1(Cl)C2(Cl)Cl |  | 27.5 µM (active)
O=[N+]([O-])c1ccc(Oc2ccc(Cl)cc2Cl)cc1 | inactive | 
CCC[CH2][Sn]([Cl])([CH2]CCC)[CH2]CCC |  | 0.148 µM (active)
CN(C)c1ccccc1 | inactive | 
COC(=O)c1ccccc1N | inactive | 
CN(C)c1ccc(C(=O)c2ccc(N(C)C)cc2)cc1 | inactive | 
Cc1cc(N=Nc2ccccc2C)ccc1N | inactive | 
C[N+](C)(C)CC1CO1 (stereo unspecified) | inactive | 
O=Cc1ccco1 | inactive | 
CCC(C)c1ccc(O)cc1 (stereo unspecified) | inactive | 
[O-][Cl+]O | inactive | 
O=C(O)C1C2CCC(O2)C1C(=O)O (stereo unspecified) | inactive | 

The compounds below were run on Monocyte Chemoattractant Protein-1 (MCP1), CCL2 (gene 6347) (assay: BSK_SAg_MCP1: BioMAP Diversity Plus: SAg Assay for Monocyte Chemoattractant Protein-1 (MCP1) Biomarker Activity (AID 2283090)). Settings: primary human HUVEC with PBMC; actives raise or lower the signal.
Procedure, shortened: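 MCP-1 levels in the endothelial–PBMC SAg co-culture were quantified by ELISA at 24 h post-dosing; both increases and decreases versus DMSO scored. Cytotoxicity monitored by SRB total protein in parallel cultures.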

Structure (SMILES) | outcome | AC50
N#CC(Br)Br | inactive | 
OCCOCCO | inactive | 
O=C(N[C@H](c1ccccc1)[C@@H]1CN2CCC1CC2)c1c(Cl)ccc(C(F)(F)F)c1Cl | inactive | 
COP(=S)(OC)SCN1C(=O)c2ccccc2C1=O | inactive | 
C=CCc1ccc2c(c1)OCO2 | inactive | 
O=C(Nc1ccccc1)c1ccccc1I | inactive | 
c1ccc(N=Nc2ccccc2)cc1 | inactive | 
C1=Cc2cccc3cccc1c23 | inactive | 
CS(=O)(=O)NC(=O)c1cc(Oc2ccc(C(F)(F)F)cc2Cl)ccc1[N+](=O)[O-] | inactive | 
Oc1ccccc1Cl | inactive | 
CO[C@@H]1[C@H](OC(=O)NC(=O)CCl)CC[C@]2(CO2)[C@H]1[C@@]1(C)O[C@@H]1CC=C(C)C | inactive | 
CC(C)(C)OOC(=O)c1ccccc1 | inactive | 
[As]#[In] | inactive | 
Nc1ccc(N=Nc2ccccc2)cc1 | inactive | 
c1ccc2c(c1)-c1cccc3cccc-2c13 | inactive | 
CC(C)(OOC(C)(C)c1ccccc1)c1ccccc1 |  | 33 µM (active)
ClC1=C(Cl)[C@]2(Cl)[C@H]3[C@H]([C@@H]4C=C[C@H]3C4)[C@@]1(Cl)C2(Cl)Cl |  | 31.3 µM (active)
O=[N+]([O-])c1ccc(Oc2ccc(Cl)cc2Cl)cc1 |  | 29.1 µM (active)
CCC[CH2][Sn]([Cl])([CH2]CCC)[CH2]CCC |  | 0.148 µM (active)
CN(C)c1ccccc1 | inactive | 
COC(=O)c1ccccc1N | inactive | 
CN(C)c1ccc(C(=O)c2ccc(N(C)C)cc2)cc1 | inactive | 
Cc1cc(N=Nc2ccccc2C)ccc1N |  | 20 µM (active)
C[N+](C)(C)CC1CO1 (stereo unspecified) | inactive | 
O=Cc1ccco1 | inactive | 
CCC(C)c1ccc(O)cc1 (stereo unspecified) | inactive | 
[O-][Cl+]O | inactive | 
O=C(O)C1C2CCC(O2)C1C(=O)O (stereo unspecified) | inactive | 
